Experimental data taken from PubChem BioAssay.

Experiment: inhibitors of Chlamydomonas gravitaxis, primary screen, whole organism, Chlamydomonas reinhardtii, WT vs cilia-less mutant, absorbance, 96-well (AID 463189);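 further: 0% = wild type cc124 cells in DMSO and 100% = ciliumless bld1 mutant cells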
Conditions: OD600 absorbance, 2 days, at 10 µM, active compounds read high;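 active means inhibition at or above 50% relative to wild type and mutant plate controls; inactive means inhibition below 50%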

inhibition, inactive:
NC(=O)CNCCC(c1ccccc1)c1ccccc1 -2.16%
NC(CCCP(=O)(O)O)C(=O)O (configuration not stated) -5.37%
N[C@H](CO)C(=O)O 3.16%
CC[C@@H](C)[C@H]1O[C@]2(CC[C@@H]1C)C[C@@H]1C[C@@H](C/C=C(\C)[C@@H](O[C@H]3C[C@H](OC)[C@@H](O[C@H]4C[C@H](OC)[C@@H](O)[C@H](C)O4)[C@H](C)O3)[C@@H](C)/C=C/C=C3\CO[C@@H]4[C@H](O)C(C)=C[C@@H](C(=O)O1)[C@]34O)O2 22.3%
Cc1ccc(C(=O)O[C@H](C(=O)O)[C@H](OC(=O)c2ccc(C)cc2)C(=O)O)cc1 (tested in a mixture with another compound) 5.96%
Nc1ncnc2c1ncn2C1CCCC1 -2.12%
CCN(CC)C(C)C(=O)N1c2ccccc2Sc2ccccc21 (configuration not stated) 40.1%
CC(C)(Sc1ccc(CCN(CCCCC2CCCCC2)C(=O)NC2CCCCC2)cc1)C(=O)O -0.647%
CC(C)NCC(O)COc1cccc2ccccc12 (configuration not stated) 6.9%
O=C(O)c1cc(=O)c2ccccc2[nH]1 9.15%
Nc1ncnc2c1nc(Br)n2C1OC2COP(=O)(O)O[C@@H]2C1O (some centres not stated) 7.89%
CN1CCN(c2nc3cc(C(F)(F)F)ccc3n3cccc23)CC1 10.9%
N#C/C(=C\c1ccc(O)c(O)c1)C(=O)c1ccc(O)c(O)c1 2.24%
CCCCCCCCCCCCCCCC(=O)NCCO 8.85%
NCCCS(=O)(=O)O -4.87%
CC(C)NC[C@H](O)c1ccc(O)c(O)c1 8.51%
CN(C)c1cc2c(Nc3ccc4c(cnn4Cc4ccccc4)c3)ncnc2cn1 2.93%
Nc1nc2c(ncn2COC(CO)CO)c(=O)[nH]1 3.53%
O=Nc1ccc2oc(=O)ccc2c1 -9.21%
Clc1cccc(Cl)c1NC1=NCCN1 5.28%
Cn1cnc([N+](=O)[O-])c1Sc1ncnc2nc[nH]c12 -2.23%
CC(C)=CCC/C(C)=C/CC/C(C)=C/CSc1ccccc1C(=O)O -8.73%
